Read-out in experiment [1]: Cytochrome P450 2C19 (Homo sapiens) (UniProt P33261)
As to the kind of experiment: CLD_CYP2C19_6hr: CellzDirect (CLD) Gene Expression Assay for xenobiotic metabolism (CYP2C19) at 6 hours (AID 2283678). In outline: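 CYP2C19 transcript induction was quantified by quantitative nuclease protection assay with chemiluminescent read-out, 6 h after dosing. Cells were primary human hepatocytes from two donor preparations, given fresh dosing solutions daily in 0.2% DMSO vehicle. Activity was relative to DMSO.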

A short description of experiment [2]: CCTE_Padilla_ZF_144hpf_TERATOSCORE: (Legacy) CCTE's 144 Hour Post-fertilization zebrafish Assay Teratoscore, Padilla Lab (AID 2283679; active = hit-call score of the fitted dose curve at least 0.9, where 1 is the maximum; inactive = score below 0.9;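 as to AC50: zebrafish embryos with chorions exposed by immersion from 6-8 hpf to 5 dpf with daily renewal; teratogenicity score from eye scoring of death hatching and malformations at 144 hpf; higher score means more developmental defects relative to DMSO baseline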). An outline of the steps:
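Larvae scored by eye at 144 hpf for death, hatching and malformations after a day in clean Hanks'. Before that, daily-renewed exposure at 80 uM (0.4% DMSO, 26C) from roughly 6-8 hpf through 5 dpf, 4 embryos per chemical.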

Read-out in experiment [3]: HMG-CoA synthase (HMGCS2), HMGCS2 (gene 3158)
As to the kind of experiment: CLD_HMGCS2_6hr: CellzDirect (CLD) Gene Expression Assay for HMG-CoA synthase (HMGCS2) at 6 hours (AID 2283682).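 Also: actives raise HMGCS2 transcript above the 0.2% DMSO vehicle baseline.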 In outline:
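HMGCS2 transcript induction read by quantitative nuclease protection with chemiluminescence, 6 h after dosing of primary human hepatocytes. Baseline was 0.2% DMSO vehicle; phase-contrast morphology gave a yes/no cytotoxicity annotation.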

Read-out in experiment [4]: Cytochrome P450 2B6 (Homo sapiens) (UniProt P20813)
Nature of the experiment: CLD_CYP2B6_24hr: CellzDirect (CLD) Gene Expression Assay for xenobiotic metabolism (CYP2B6) at 24 hours (AID 2283686). An outline of the steps: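 qNPA chemiluminescent measurement of mRNA at 24 hours in human primary hepatocyte cultures from two donor preparations, with daily fresh dosing and 0.2% DMSO vehicle as baseline. Morphology-based cytotoxicity flagged yes/no.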

Read-out in experiment [5]: Cytochrome P450 2C19 (Homo sapiens) (UniProt P33261)
As to the kind of experiment: CLD_CYP2C19_24hr: CellzDirect (CLD) Gene Expression Assay for xenobiotic metabolism (CYP2C19) at 24 hours (AID 2283687).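 Also: activity means mRNA induction above DMSO vehicle baseline.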 In outline: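 CYP2C19 mRNA was quantified by qNPA chemiluminescence after 24 h of daily dosing of cultured human primary hepatocytes from two donors; vehicle was 0.2% DMSO, and increases over DMSO baseline were fitted.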

Read-out in experiment [6]: Cytochrome P450 2C9 (Homo sapiens) (UniProt P11712)
As to the kind of experiment: CLD_CYP2C9_24hr: CellzDirect (CLD) Gene Expression Assay for xenobiotic metabolism (CYP2C9) at 24 hours (AID 2283688). In outline:
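Induction of CYP2C9 mRNA was quantified by quantitative nuclease protection assay (chemiluminescence), gain of signal versus 0.2% DMSO vehicle, 24 h after dosing. Human primary hepatocytes (two donors) received fresh chemical daily at multiple concentrations; morphology-based cytotoxicity flagged yes/no.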

Read-out in experiment [7]: Cytochrome P450 3A4 (Homo sapiens) (UniProt P08684)
As to the kind of experiment: CLD_CYP3A4_24hr: CellzDirect (CLD) Gene Expression Assay for xenobiotic metabolism (CYP3A4) at 24 hours (AID 2283689). An outline of the steps: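 CYP3A4 mRNA induction read by quantitative nuclease protection (chemiluminescence) 24 hr after dosing. Cultured human hepatocytes (two donor preparations) treated daily, vehicle 0.2% DMSO; phase-contrast morphology annotates cytotoxicity.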

Read-out in experiment [8]: glucuronosyltransferase (UGT1A1), UGT1A1 (gene 54658)
Nature of the experiment: CLD_UGT1A1_24hr: CellzDirect (CLD) Gene Expression Assay for glucuronosyltransferase (UGT1A1) at 24 hours (AID 2283696). An outline of the steps:
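UGT1A1 transcript induction was measured by quantitative nuclease protection assay (chemiluminescence) in human hepatocyte cultures 24 h after daily fresh dosing, with 0.2% DMSO as vehicle and baseline.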

Read-out in experiment [9]: Cytochrome P450 2C19 (Homo sapiens) (UniProt P33261)
As to the kind of experiment: CLD_CYP2C19_48hr: CellzDirect (CLD) Gene Expression Assay for xenobiotic metabolism (CYP2C19) at 48 hours (AID 2283700).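 Also: fitted upward so actives raise CYP2C19 mRNA above the 0.2% DMSO vehicle.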 An outline of the steps: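 CYP2C19 mRNA induction read by chemiluminescent quantitative nuclease protection assay after 48 h, with fresh compound added daily for two days to cultured human liver hepatocytes. Activity fitted upward against 0.2% DMSO vehicle.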

Read-out in experiment [10]: Broad substrate specificity ATP-binding cassette transporter ABCG2 (Homo sapiens) (UniProt Q9UNQ0)
Nature of the experiment: CLD_ABCG2_24hr: CellzDirect (CLD) Gene Expression Assay for ABC Transporter (ABCG2) at 24 hours (AID 2283685). An outline of the steps: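 ABCG2 mRNA induction, read as gain of chemiluminescent signal over 0.2% DMSO, was measured by quantitative nuclease protection at 24 h. Cultured human liver hepatocytes were given fresh dosing solutions of test chemicals at several concentrations each day.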

Read-out in experiment [11]: Cytochrome P450 3A4 (Homo sapiens) (UniProt P08684)
As to the kind of experiment: CLD_CYP3A4_48hr: CellzDirect (CLD) Gene Expression Assay for xenobiotic metabolism (CYP3A4) at 48 hours (AID 2283698). In outline:
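CYP3A4 induction read by qNPA chemiluminescence after 48 h, with fresh dosing solutions on consecutive days, in cultured human hepatocytes (two donors). Vehicle 0.2% DMSO as baseline; microscopy-based cytotoxicity annotated yes/no alongside data.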

Read-out in experiment [12]: Cytochrome P450 2B6 (Homo sapiens) (UniProt P20813)
Nature of the experiment: CLD_CYP2B6_48hr: CellzDirect (CLD) Gene Expression Assay for xenobiotic metabolism (CYP2B6) at 48 hours (AID 2283699).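 Also: actives raise transcript level above DMSO so potency reflects induction.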 In outline:
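CYP2B6 transcript induction, read by quantitative nuclease protection (S1 digestion, chemiluminescent detection) 48 h after dosing, is fitted upward against 0.2% DMSO. Cultured human liver primary cells, two donor preparations, received fresh chemical daily over multiple concentrations.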

Read-out in experiment [13]: Glyceraldehyde-3-phosphate dehydrogenase (Homo sapiens) (UniProt P04406)
As to the kind of experiment: CLD_GAPDH_6hr: CellzDirect (CLD) Gene Expression Assay for Baseline Control (Glyceraldehyde 3-phosphate dehydrogenase) at 6 hours (AID 2283681).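 Also: active means increased signal relative to DMSO vehicle.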 In outline: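 GAPDH baseline-control readout from qNPA (S1 nuclease digestion, probe hybridization, chemiluminescence) in lysates of cultured human hepatocytes harvested 6 h post-dosing. Chemicals tested at multiple concentrations versus 0.2% DMSO vehicle; microscopy-based cytotoxicity flagged yes/no.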

Read-out in experiment [14]: xenobiotic metabolism (CYP1A2), CYP1A2 (gene 1544)
Nature of the experiment: CLD_CYP1A2_24hr: CellzDirect (CLD) Gene Expression Assay for xenobiotic metabolism (CYP1A2) at 24 hours (AID 2283683). In outline: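 CYP1A2 mRNA induction measured by quantitative nuclease protection (chemiluminescent) in human primary hepatocytes 24 h after multi-concentration chemical dosing with daily fresh solutions. DMSO (0.2%) baseline; positive-direction fitting; morphology-based cytotoxicity noted.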

Read-out in experiment [15]: ABC Transporter (ABCB1), ABCB1 (gene 5243)
Nature of the experiment: CLD_ABCB1_24hr: CellzDirect (CLD) Gene Expression Assay for ABC Transporter (ABCB1) at 24 hours (AID 2283684). An outline of the steps:
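ABCB1 mRNA induction versus 0.2% DMSO vehicle was read by qNPA chemiluminescence at 24 h. Cultured human hepatocytes from two donor preparations received daily fresh dosing, and phase-contrast cytotoxicity calls were annotated alongside the data.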

Read-out in experiment [16]: sulfotransferase (SULT2A), SULT2A1 (gene 6822)
As to the kind of experiment: CLD_SULT2A_24hr: CellzDirect (CLD) Gene Expression Assay for sulfotransferase (SULT2A) at 24 hours (AID 2283694). In outline: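 mRNA is measured by qNPA: probe hybridisation, S1 nuclease digestion, chemiluminescence, in lysates from human primary hepatocytes harvested 24 h after daily dosing. Vehicle was 0.2% DMSO. Phase-contrast microscopy flagged cytotoxicity (yes/no).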

Inconclusive results are not listed. Activity calls are given as the source filed them. The calls were made as follows, unless noted: active = hit-call score of the fitted dose curve at least 0.9, where 1 is the maximum; inconclusive = response in the unintended direction; inactive = score below 0.9.

Sequence of Cytochrome P450 3A4 (Homo sapiens) (P08684 whole entry, looked up): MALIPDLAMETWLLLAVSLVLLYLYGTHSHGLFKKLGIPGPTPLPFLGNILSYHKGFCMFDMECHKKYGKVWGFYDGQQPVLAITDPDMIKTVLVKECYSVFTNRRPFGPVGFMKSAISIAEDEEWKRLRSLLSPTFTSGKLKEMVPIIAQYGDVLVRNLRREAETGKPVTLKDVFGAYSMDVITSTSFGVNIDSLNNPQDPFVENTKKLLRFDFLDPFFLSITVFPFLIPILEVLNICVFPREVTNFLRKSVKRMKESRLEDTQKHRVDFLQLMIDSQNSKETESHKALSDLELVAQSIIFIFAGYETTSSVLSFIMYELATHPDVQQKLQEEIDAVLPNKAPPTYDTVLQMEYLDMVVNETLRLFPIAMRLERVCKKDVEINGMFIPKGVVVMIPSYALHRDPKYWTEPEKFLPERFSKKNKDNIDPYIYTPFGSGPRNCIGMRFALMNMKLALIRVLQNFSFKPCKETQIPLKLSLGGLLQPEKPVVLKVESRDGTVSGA
Sequence of Cytochrome P450 2C19 (Homo sapiens) (P33261 whole entry, looked up): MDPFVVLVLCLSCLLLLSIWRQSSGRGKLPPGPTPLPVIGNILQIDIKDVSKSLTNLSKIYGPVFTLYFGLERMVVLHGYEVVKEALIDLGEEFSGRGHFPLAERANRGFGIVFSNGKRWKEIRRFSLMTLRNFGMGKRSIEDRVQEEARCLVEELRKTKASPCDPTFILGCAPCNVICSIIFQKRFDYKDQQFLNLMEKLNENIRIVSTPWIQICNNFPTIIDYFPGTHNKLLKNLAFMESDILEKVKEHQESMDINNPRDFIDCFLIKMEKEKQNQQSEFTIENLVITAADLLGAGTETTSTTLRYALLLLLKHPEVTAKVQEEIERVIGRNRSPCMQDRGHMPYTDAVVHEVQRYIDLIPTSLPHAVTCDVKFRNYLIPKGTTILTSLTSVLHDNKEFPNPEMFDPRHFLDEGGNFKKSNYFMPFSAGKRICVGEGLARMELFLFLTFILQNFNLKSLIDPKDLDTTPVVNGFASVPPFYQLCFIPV
Sequence of Broad substrate specificity ATP-binding cassette transporter ABCG2 (Homo sapiens) (Q9UNQ0 whole entry, looked up): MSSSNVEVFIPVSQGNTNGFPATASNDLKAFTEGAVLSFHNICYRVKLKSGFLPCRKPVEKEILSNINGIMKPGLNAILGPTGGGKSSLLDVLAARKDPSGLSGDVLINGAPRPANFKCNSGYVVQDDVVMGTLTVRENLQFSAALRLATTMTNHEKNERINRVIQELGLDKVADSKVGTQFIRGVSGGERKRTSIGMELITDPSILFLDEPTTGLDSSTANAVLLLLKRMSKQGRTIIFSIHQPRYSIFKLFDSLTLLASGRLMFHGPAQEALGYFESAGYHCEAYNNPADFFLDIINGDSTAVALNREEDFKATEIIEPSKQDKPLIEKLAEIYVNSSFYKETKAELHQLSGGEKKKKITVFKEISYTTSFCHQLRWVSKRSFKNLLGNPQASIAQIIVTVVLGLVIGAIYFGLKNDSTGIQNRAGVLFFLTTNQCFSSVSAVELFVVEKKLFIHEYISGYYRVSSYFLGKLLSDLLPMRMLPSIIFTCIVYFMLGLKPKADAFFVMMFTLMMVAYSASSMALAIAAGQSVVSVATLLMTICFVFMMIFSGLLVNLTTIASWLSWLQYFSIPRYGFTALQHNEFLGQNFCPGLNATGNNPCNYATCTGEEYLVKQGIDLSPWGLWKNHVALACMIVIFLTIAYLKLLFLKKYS
Sequence of Glyceraldehyde-3-phosphate dehydrogenase (Homo sapiens) (P04406 whole entry, looked up): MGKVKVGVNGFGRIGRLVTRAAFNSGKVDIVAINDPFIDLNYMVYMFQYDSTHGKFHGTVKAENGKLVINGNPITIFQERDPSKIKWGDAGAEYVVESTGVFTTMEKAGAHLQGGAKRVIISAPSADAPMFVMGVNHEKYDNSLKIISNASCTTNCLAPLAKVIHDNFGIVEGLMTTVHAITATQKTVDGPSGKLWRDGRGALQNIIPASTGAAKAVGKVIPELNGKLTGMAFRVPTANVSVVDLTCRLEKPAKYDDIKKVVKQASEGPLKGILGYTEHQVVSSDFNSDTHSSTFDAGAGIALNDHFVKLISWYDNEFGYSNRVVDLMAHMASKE

On to `CNC(=O)ON=C(SC)C(=O)N(C)C`, for which the outcome in experiment [1], in experiment [2], in experiment [3], in [4], in [5] and in [6] was inactive. The result in [7], in experiment [8] and in experiment [9] was inactive.

In general, AC50 refers to the midpoint of the concentration-response curve, whichever way the signal moves. In the case of `CCOP(=S)(OCC)SCCSCC`, the molecule was called inactive in experiment [1], in experiment [2], in experiment [3], in experiment [10] and in experiment [9]. For the same molecule, the AC50 in experiment [4] is 3.91 µM (active); in [7], 20 µM (active); in experiment [8] it was 24.6 µM (active); in [11] it was 20 µM (active).

On to `CCOC(=O)CC(SP(=O)(OC)OC)C(=O)OCC` (configuration not stated), for which the outcome in experiment [1], in [2], in experiment [10], in experiment [6] and in experiment [8] was inactive. Moreover, the half-maximal activity concentration (AC50) in [4], in experiment [7], in experiment [11] and in experiment [12] was 20 µM (active) each time.

Take `CCC(=NOC/C=C/Cl)C1=C(O)CC(C2CCOCC2)CC1=O` (configuration not stated): the call in experiment [1], in experiment [2], in [3], in [4], in experiment [6] and in experiment [7] was inactive. Moreover, the molecule was called inactive in [8].

Take `O=c1ccc(=O)[nH][nH]1`: the molecule was classed as inactive in [1], in experiment [2], in experiment [3], in [10], in [6] and in experiment [8].

Regarding `COP(=O)(OC)OC(Br)C(Cl)(Cl)Br` (configuration not stated), the molecule was called inactive in [1], in experiment [3], in experiment [4], in experiment [8], in experiment [11] and in experiment [12]. Besides, the outcome in experiment [9] was inactive. Also, the AC50 in [2] is 16.7 µM (active).

As for `CSc1nc(NC(C)C)nc(NC(C)C)n1`, the outcome in experiment [1], in experiment [13], in experiment [6] and in experiment [8] was inactive. The AC50 is 132 µM (active) in experiment [2]; 2.63 µM (active) in experiment [14]; 2.99 µM (active) in experiment [4]; 3.97 µM (active) in experiment [7]; 3.24 µM (active) in experiment [11].

`CCc1cnc(C2=NC(C)(C(C)C)C(=O)N2)c(C(=O)O)c1` (configuration not stated): the molecule was called inactive in experiment [1], in [2], in experiment [3], in [14], in experiment [15] and in experiment [4]. In addition, the molecule was called inactive in experiment [7], in experiment [8], in experiment [11] and in experiment [9].

As for `CCC(=O)Nc1ccc(Cl)c(Cl)c1`, the molecule was called inactive in experiment [1], in experiment [3], in experiment [7], in experiment [16], in experiment [8] and in experiment [11]. Besides, the AC50 is 61.3 µM (active) in experiment [2], 3.95 µM (active) in experiment [14], 3.95 µM (active) in experiment [4] and 0.92 µM (active) in experiment [12].
